The results in this text go back to article PMC7862700, “An all-to-all approach to the identification of sequence-specific readers for epigenetic DNA modifications on cytosine”.

Common to all, as to experiment: DAPPL (digital affinity profiling via proximity ligation, sequencing); 10 mM Tris-HCl pH 7.5, 50 mM NaCl, 1 mM DTT, 4% glycerol, room temperature, 30 min; GST-TFs on glutathione beads, 16-mer random dsDNA library, 0.1% formaldehyde crosslink after washing; high values mean tight binding
Holding throughout (details): protein: recombinant; tags: N-terminal GST; dsDNA, one strand shown

Experiment [1] concerns the target T1, ELK1 (Homo sapiens, UniProt P19419 1-428).
T1 sequence: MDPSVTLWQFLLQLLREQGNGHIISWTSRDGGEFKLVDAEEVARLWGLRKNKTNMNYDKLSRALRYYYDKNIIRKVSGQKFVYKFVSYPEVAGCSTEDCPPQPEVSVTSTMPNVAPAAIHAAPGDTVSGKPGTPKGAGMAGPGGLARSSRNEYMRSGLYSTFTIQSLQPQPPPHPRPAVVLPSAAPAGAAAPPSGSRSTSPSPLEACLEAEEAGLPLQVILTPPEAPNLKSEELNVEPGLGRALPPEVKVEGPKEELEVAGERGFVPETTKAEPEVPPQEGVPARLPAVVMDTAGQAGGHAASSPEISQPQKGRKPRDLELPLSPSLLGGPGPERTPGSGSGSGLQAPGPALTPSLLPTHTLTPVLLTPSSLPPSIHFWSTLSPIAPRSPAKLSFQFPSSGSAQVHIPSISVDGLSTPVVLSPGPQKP
In a few lines:
(§1)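 GST fusions of human transcription factors were expressed in yeast and captured with glutathione beads. Once given DNA barcodes and pooled alongside a tag-only sample, they were incubated for 30 min at room temperature with 200 nmole of a random double-stranded 16-mer DNA library in Tris/NaCl/DTT/glycerol buffer, then washed, crosslinked (0.1% formaldehyde), proximity-ligated, PCR-amplified and sequenced on an Illumina NextSeq500. The binding signal of each hexamer is its read frequency for a factor divided by its frequency for the tag-only sample.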

Experiment [2] deals with T2, GABPA (Homo sapiens, UniProt Q06546 1-454).
T2 sequence: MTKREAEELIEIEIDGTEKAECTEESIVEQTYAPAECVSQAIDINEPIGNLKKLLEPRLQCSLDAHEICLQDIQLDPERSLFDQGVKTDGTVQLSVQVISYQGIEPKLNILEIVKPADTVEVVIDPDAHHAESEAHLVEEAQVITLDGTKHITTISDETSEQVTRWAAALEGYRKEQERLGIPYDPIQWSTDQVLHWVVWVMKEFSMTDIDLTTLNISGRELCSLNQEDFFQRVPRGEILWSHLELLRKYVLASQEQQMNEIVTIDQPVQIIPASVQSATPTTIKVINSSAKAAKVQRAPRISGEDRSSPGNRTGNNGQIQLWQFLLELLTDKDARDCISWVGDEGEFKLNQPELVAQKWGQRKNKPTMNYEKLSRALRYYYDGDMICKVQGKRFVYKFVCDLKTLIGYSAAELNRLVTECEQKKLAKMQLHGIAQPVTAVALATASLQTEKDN
In a few lines:
as §1

Experiment [3] addresses T3, ERG (Homo sapiens, UniProt P11308 1-479).
T3 sequence: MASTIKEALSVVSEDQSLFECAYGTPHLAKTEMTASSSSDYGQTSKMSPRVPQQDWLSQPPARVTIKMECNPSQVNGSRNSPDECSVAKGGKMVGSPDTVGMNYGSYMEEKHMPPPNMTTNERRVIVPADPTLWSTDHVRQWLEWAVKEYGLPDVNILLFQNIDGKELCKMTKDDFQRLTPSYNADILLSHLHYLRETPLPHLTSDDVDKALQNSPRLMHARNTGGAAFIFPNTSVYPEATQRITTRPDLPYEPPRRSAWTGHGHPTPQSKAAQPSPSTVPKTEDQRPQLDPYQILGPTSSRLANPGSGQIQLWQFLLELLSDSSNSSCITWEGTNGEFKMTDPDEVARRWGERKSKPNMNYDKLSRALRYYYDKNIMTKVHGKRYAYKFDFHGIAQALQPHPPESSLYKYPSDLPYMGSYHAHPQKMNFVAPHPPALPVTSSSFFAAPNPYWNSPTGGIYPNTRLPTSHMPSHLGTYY
In a few lines: as §1

The target in experiment [4] is ELF1 (Homo sapiens, UniProt P32519 1-619). In a few lines: as §1
Sequence of ELF1 (P32519 whole entry): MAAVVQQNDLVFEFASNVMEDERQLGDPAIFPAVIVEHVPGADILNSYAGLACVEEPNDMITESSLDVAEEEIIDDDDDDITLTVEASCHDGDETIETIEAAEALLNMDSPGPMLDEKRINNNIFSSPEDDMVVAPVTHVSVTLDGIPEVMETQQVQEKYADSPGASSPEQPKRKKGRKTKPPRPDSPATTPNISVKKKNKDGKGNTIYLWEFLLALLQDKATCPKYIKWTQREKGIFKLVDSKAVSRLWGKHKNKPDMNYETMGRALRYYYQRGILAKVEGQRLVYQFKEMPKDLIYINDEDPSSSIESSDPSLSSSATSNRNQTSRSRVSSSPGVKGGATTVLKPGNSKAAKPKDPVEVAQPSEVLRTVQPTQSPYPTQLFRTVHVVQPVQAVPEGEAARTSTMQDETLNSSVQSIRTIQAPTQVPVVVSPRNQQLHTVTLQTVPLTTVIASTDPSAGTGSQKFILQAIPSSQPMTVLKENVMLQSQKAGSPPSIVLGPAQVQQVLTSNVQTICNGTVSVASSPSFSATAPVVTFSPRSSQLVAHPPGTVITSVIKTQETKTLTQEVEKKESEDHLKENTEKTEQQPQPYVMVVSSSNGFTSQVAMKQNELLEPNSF
For experiment [5], the target named is T4, EHF (Homo sapiens, UniProt Q9NZC4 1-300).
T4 sequence: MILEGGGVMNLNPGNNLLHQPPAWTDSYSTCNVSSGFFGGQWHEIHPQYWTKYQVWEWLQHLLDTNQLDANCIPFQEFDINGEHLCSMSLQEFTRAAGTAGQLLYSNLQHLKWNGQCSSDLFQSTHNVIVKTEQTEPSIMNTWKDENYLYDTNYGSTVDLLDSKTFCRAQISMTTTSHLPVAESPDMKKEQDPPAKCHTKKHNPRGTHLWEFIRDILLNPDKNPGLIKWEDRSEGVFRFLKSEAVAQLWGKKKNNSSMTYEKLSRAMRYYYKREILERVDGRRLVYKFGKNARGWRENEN
In a few lines: as §1

In experiment [6] the target is SPIB (Homo sapiens, UniProt Q01892 1-262). In a few lines: as §1
Sequence of SPIB (Q01892 whole entry): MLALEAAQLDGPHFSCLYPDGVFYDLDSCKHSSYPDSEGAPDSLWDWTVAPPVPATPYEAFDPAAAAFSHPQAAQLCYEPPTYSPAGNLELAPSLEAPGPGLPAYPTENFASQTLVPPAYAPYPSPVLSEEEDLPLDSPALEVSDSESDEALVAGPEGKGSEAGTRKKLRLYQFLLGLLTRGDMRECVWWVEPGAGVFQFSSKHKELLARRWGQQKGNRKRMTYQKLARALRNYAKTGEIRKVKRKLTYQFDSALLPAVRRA
The target of experiment [7] is T5, FEV (Homo sapiens, UniProt Q99581 1-238).
T5 sequence: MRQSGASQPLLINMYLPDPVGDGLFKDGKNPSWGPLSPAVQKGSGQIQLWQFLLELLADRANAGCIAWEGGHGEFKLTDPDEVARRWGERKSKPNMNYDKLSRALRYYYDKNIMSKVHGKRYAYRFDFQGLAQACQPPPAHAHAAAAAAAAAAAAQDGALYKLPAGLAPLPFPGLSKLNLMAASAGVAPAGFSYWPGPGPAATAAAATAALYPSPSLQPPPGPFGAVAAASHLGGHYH
In a few lines: as §1

The target of experiment [8] is ETV5 (Homo sapiens, UniProt P41161 1-510). In a few lines:
as §1

The target in experiment [9] is ELF4 (Homo sapiens, UniProt Q99607 1-663). In a few lines:
as §1

In experiment [10] the target is T6, ELK4 (Homo sapiens, UniProt P28324-2 1-405).
T6 sequence: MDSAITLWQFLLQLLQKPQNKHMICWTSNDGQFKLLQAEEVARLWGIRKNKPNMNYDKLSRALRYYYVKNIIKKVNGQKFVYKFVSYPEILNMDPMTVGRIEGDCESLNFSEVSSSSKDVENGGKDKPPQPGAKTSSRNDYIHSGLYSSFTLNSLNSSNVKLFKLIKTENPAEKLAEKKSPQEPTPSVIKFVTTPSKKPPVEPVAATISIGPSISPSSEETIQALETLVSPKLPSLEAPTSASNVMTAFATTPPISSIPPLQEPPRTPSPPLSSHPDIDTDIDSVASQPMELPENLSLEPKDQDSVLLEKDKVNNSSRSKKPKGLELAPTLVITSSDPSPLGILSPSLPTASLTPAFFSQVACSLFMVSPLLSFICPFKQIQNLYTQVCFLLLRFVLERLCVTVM
In a few lines:
as §1

The target in experiment [11] is T7, ETV2 (Homo sapiens, UniProt O00321 1-342).
T7 sequence: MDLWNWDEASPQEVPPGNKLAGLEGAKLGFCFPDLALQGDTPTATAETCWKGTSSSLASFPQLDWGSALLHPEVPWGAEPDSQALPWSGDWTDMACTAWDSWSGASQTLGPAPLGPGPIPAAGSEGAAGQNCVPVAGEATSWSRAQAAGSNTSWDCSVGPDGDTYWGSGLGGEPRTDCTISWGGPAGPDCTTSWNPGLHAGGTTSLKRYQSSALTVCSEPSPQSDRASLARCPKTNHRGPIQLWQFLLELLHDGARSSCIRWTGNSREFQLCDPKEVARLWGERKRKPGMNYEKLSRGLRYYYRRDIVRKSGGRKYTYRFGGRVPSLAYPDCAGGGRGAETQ
In a few lines:
as §1

Experiment [12] has as its target ETV1 (Homo sapiens, UniProt P50549 1-477). In a few lines:
as §1

Experiment [13] deals with T8, ERF (Homo sapiens, UniProt P50548 1-548).
T8 sequence: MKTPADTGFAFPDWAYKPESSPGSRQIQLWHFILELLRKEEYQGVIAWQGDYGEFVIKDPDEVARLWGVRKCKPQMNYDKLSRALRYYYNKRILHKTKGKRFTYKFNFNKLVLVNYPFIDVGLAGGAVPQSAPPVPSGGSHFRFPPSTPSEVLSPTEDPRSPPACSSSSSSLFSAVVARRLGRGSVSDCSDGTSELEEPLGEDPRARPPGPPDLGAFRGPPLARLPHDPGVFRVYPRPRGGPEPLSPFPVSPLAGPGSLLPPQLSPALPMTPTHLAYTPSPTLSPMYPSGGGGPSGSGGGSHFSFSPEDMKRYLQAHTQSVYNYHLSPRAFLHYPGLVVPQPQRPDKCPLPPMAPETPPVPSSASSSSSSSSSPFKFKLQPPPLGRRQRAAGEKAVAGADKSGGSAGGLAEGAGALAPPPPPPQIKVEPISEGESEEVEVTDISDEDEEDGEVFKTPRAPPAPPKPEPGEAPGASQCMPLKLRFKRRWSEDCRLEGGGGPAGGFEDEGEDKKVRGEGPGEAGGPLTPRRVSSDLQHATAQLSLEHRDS
In a few lines:
as §1

For experiment [14], the target named is T9, ETV3L (Homo sapiens, UniProt Q6ZN32 1-361).
T9 sequence: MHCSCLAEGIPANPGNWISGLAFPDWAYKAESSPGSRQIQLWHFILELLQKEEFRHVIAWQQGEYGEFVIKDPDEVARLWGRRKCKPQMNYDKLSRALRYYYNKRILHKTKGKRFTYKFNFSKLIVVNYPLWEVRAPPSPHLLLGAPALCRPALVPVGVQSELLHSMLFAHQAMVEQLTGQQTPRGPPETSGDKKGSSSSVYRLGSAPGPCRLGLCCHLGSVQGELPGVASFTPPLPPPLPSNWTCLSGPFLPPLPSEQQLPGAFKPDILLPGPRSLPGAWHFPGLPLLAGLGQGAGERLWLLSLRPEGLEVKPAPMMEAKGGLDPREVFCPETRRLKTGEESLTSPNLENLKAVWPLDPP
In a few lines: as §1

The target in experiment [15] is T10, ETS2 (Homo sapiens, UniProt P15036 1-469).
T10 sequence: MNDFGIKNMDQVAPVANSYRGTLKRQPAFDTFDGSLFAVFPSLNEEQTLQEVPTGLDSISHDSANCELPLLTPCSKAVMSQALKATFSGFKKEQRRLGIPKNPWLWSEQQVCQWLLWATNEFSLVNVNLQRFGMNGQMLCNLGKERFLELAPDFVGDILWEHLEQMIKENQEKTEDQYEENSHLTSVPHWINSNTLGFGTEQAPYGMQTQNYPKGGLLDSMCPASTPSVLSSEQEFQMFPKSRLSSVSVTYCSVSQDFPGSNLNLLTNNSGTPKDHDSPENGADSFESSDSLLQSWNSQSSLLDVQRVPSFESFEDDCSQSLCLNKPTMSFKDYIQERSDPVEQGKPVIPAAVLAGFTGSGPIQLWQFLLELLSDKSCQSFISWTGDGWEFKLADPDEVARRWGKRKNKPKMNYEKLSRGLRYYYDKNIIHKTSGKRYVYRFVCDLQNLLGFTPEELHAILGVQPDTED
In a few lines:
as §1

Experiment [16] addresses T11, SPDEF (Homo sapiens, UniProt O95238 1-335).
T11 sequence: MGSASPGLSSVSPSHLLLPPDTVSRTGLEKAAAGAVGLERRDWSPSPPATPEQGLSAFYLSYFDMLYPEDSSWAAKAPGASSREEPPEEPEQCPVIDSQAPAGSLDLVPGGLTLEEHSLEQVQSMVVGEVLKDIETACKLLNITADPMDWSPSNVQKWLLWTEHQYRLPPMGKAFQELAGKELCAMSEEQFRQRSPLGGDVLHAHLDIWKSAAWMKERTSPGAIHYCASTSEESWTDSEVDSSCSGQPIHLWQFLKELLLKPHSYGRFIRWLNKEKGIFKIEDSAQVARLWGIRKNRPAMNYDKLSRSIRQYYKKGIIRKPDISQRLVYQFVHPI
In a few lines:
as §1

The target of experiment [17] is T12, ETV7 (Homo sapiens, UniProt Q9Y603 1-341).
T12 sequence: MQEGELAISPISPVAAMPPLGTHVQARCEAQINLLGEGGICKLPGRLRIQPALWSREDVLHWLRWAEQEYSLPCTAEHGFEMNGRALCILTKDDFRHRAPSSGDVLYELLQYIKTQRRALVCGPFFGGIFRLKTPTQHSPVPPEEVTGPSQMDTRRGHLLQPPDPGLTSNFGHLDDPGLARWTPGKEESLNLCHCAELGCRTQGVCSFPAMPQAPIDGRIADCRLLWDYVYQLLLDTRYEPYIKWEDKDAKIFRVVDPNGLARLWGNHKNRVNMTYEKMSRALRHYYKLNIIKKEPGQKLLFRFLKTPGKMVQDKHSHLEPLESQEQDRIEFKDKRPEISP
In a few lines: as §1

Experiment [18] concerns the target T13, ETV3 (Homo sapiens, UniProt P41162-2 1-143).
T13 sequence: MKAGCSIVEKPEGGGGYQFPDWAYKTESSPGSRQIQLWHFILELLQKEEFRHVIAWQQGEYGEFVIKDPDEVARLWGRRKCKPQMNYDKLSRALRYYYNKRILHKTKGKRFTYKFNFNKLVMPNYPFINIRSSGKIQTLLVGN
In a few lines: as §1

Experiment [19] has as its target ETV6 (Homo sapiens, UniProt P41212 1-452). In a few lines: as §1

Sequence of ETV5 (P41161 whole entry): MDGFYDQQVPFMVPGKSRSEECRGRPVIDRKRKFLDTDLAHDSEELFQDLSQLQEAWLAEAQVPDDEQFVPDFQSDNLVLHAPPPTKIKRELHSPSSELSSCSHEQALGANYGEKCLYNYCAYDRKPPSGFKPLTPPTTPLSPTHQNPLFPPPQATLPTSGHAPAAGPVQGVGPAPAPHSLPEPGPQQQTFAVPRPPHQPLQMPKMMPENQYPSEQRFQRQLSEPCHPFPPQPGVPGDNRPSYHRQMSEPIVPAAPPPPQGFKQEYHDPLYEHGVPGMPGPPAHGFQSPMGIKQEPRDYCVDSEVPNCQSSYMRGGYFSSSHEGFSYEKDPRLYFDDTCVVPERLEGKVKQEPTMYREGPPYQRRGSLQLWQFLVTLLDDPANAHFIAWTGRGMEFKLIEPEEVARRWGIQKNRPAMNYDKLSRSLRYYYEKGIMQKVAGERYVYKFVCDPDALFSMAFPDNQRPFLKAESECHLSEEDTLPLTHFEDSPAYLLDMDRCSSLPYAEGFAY
Sequence of ELF4 (Q99607 whole entry): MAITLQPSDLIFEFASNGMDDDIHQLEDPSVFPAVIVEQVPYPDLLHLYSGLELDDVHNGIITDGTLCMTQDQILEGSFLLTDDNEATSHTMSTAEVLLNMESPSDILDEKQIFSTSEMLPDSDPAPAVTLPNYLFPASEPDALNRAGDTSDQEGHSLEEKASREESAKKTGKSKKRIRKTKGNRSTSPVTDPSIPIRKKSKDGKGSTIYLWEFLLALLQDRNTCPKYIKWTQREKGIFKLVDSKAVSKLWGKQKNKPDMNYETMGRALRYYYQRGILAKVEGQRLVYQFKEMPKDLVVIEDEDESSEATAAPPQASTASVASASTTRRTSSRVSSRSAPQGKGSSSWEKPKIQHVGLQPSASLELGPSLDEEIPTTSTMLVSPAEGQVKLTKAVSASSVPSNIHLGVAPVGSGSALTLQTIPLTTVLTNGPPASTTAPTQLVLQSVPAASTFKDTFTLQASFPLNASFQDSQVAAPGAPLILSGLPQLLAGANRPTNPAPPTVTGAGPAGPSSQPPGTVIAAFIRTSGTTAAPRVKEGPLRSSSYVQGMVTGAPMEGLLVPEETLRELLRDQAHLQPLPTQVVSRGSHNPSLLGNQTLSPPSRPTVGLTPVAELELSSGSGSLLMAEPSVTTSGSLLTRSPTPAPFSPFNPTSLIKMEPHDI
Sequence of ETV6 (P41212 whole entry): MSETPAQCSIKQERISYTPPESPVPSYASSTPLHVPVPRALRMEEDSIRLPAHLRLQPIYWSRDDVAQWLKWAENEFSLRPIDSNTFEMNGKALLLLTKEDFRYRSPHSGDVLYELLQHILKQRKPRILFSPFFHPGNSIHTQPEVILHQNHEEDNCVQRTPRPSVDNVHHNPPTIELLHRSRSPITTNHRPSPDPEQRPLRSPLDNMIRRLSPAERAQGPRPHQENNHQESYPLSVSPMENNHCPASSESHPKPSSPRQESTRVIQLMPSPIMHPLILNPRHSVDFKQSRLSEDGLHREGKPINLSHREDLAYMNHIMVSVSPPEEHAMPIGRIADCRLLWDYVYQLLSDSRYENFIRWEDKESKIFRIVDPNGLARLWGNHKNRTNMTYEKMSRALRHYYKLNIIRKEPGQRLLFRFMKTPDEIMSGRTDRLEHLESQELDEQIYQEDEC
Sequence of ETV1 (P50549 whole entry): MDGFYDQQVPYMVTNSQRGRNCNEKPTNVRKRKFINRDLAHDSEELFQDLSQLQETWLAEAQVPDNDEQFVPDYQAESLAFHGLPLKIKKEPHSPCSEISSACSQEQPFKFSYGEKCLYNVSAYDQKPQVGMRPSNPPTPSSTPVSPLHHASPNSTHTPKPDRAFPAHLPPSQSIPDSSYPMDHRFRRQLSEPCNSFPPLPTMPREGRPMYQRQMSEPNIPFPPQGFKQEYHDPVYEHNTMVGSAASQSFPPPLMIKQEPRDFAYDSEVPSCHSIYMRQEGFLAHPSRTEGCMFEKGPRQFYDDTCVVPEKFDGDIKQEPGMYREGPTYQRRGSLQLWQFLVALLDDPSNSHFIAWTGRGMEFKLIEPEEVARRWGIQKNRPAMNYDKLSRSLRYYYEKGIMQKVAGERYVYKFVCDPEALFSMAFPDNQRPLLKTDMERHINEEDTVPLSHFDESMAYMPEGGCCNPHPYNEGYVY

TGGGGT: the binding signal in experiment [1] was 1.05 fold enrichment (6-mer frequency, TF over GST control); in experiment [2], 1.12 fold enrichment (6-mer frequency, TF over GST control); in [3] it was 1.1 fold enrichment (6-mer frequency, TF over GST control); in [4], 1.09 fold enrichment (6-mer frequency, TF over GST control); in experiment [5] it was 1.03 fold enrichment (6-mer frequency, TF over GST control); in experiment [6], 1.09 fold enrichment (6-mer frequency, TF over GST control). For the same sequence, the binding signal in experiment [7] is 1.02 fold enrichment (6-mer frequency, TF over GST control); in experiment [8] it was 1.13 fold enrichment (6-mer frequency, TF over GST control); in experiment [9], 1.08 fold enrichment (6-mer frequency, TF over GST control); in experiment [10] it was 1.21 fold enrichment (6-mer frequency, TF over GST control); in experiment [11], 1.08 fold enrichment (6-mer frequency, TF over GST control); in [12], 1.14 fold enrichment (6-mer frequency, TF over GST control). Also, the binding signal was 1.02 fold enrichment (6-mer frequency, TF over GST control) in experiment [13]; 1.2 fold enrichment (6-mer frequency, TF over GST control) in [14]; 1.2 fold enrichment (6-mer frequency, TF over GST control) in experiment [15]; 1.08 fold enrichment (6-mer frequency, TF over GST control) in experiment [16]; 1.05 fold enrichment (6-mer frequency, TF over GST control) in experiment [17]; 1.14 fold enrichment (6-mer frequency, TF over GST control) in experiment [18]. Further, the binding signal in experiment [19] is 1.09 fold enrichment (6-mer frequency, TF over GST control).
